Several values for one entry are separate records, joined by “and”; a condition that tells them apart may be missing. Equal values may be shown once. Results filed as inconclusive are left out. Activity calls are given as the source filed them. Calls follow the shape of the dose curve; as a rule, active = well fitted curve in the direction sought with a large enough effect in the repeat runs; inconclusive = weak or mixed curves; inactive = no such curve, though single readings can be large; an effect the other way counts as inactive or inconclusive.
Tests used:
[1] = target: Nuclear receptor subfamily 1 group I member 2 (Rattus norvegicus) (UniProt Q9R1A7); experiment: Rat pregnane X receptor (rPXR) activation by small molecules, qHTS assay (AID 1346983); settings: rPXR luciferase reporter cells, One-Glo luminescence, 24 h; max activation: hits give high values; also: nearly all actives have a fitted effect of over 20% in size
Summary of the method: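 Cell-based rPXR luciferase reporter assay, 2,000 cells per well, rested 5hr at 37 C before compound addition in DMSO, then 24 hr at 37 C. One-Glo reagent was added and luminescence read after 30 min at room temperature.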

[2] = target: Nuclear receptor subfamily 1 group I member 2 (Homo sapiens) (UniProt O75469); experiment: CYP3A4 induction through human pregnane X receptor (PXR) by small molecules, qHTS assay (AID 1346984); also: nearly all actives have a fitted effect of over 40% in size
Summary of the method: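 Luminescence readout: luciferase signal after One-Glo (30 min, room temperature), following 3 h at 37C with 3uM final Luciferin-IPA P450 substrate. Cells were DPX-2 (HepG2, PXR/CYP3A4-luc co-transfected) dosed for 24 h.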

[3] = target: Nuclear receptor subfamily 1 group I member 2 (Homo sapiens) (UniProt O75469); experiment: Human pregnane X receptor (PXR) activation by small molecules, qHTS assay (AID 1346985); also: nearly all actives have a fitted effect of over 40% in size
Summary of the method: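 DPX-2 cells (HepG2 co-transfected with a PXR response element and a CYP3A4-promoter luciferase construct) were seeded at 2,000 per well, rested 5 hr at 37C, then exposed to DMSO-dissolved compounds for 24 hr. Activation was read as luciferase luminescence.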
% is scaled to controls: 0 for no effect and ±100 for the full control effect.

Sequence of Nuclear receptor subfamily 1 group I member 2 (Rattus norvegicus) (Q9R1A7 whole entry, looked up): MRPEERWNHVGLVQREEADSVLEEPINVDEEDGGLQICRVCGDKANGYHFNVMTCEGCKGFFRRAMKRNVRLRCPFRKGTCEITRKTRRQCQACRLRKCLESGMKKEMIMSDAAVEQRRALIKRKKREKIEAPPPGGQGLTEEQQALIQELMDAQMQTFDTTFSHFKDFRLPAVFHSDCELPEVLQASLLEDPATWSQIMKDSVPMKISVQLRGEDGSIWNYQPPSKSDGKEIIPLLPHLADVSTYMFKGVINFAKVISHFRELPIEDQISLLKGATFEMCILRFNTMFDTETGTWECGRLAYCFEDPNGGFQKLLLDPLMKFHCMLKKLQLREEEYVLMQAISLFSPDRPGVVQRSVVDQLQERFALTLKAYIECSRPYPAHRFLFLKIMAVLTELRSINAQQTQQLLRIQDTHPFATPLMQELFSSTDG

CC(C)(COP(=O)(O)OP(=O)(O)OC[C@H]1O[C@@H](n2cnc3c(N)ncnc32)[C@H](O)[C@@H]1OP(=O)(O)O)C(O)C(=O)NCCC(=O)NCCS (stereo partly drawn)
inactive: max activation [1] 0.513% | Potency [2] | Potency [3]

COc1c(O)cc2c(c1O)[C@@H]1O[C@H](CO)[C@@H](O)[C@H](O)[C@H]1OC2=O
inactive: max activation [1] -0.0644% | Potency [2] | Potency [3]

C[N+](C)(C)CCOP(=O)(O)OP(=O)([O-])OC[C@H]1O[C@@H](n2ccc(N)nc2=O)[C@H](O)[C@@H]1O
inactive: max activation [1] -1.05% | Potency [2] | Potency [3]

CC(=O)Nc1ccc(OC(C)=O)cc1
inactive: max activation [1] -1.35% | Potency [2] | Potency [3]

CCOc1ccc(NC(=S)Nc2ccc(OCC)cc2)cc1
inactive: max activation [1] -1.61% | Potency [2] | Potency [3]

Cc1ccc(C(C)(C)c2ccc(C)cc2)cc1
inactive: max activation [1] -4.5% | Potency [2] | Potency [3]

O=C(O)[C@@H]1C[C@H](CP(=O)(O)O)CCN1
inactive: max activation [1] -5.85% | Potency [2] | Potency [3]

N[C@H](C(=O)O)[C@@H]1CC(Cl)=NO1
inactive: max activation [1] -12.5% | Potency [2] | Potency [3]

Cc1cn([C@H]2C[C@H](O)[C@@H](CO)O2)c(=O)[nH]c1=O
inactive: max activation [1] -1.3% | Potency [2] | Potency [3]

OCl
inactive: max activation [1] 0.862% | Potency [2] | Potency [3]

CCCCCCCCCC(=O)NO
inactive: max activation [1] -0.53% | Potency [2] | Potency [3]

CC1=C(/C=C/C(C)=C/C=C/C(C)=C/C=C/C=C(C)/C=C/C=C(C)/C=C/C2=C(C)CCCC2(C)C)C(C)(C)CCC1
inactive: max activation [1] -2.1% | Potency [2] | Potency [3]

CC[C@H]1OC(=O)C[C@@H](O)[C@H](C)[C@@H](O[C@@H]2O[C@H](C)[C@@H](O[C@H]3C[C@@](C)(O)[C@@H](O)[C@H](C)O3)[C@H](N(C)C)[C@H]2O)[C@@H](CC=O)C[C@@H](C)C(=O)/C=C/C(C)=C/[C@@H]1CO[C@@H]1O[C@H](C)[C@@H](O)[C@@H](OC)[C@H]1OC
inactive: max activation [1] 0.133% | Potency [2] | Potency [3]

O=C(O)c1cc(O)c2c(c1)[C@H]([C@H]1c3cc(C(=O)O)cc(O)c3C(=O)c3c(O[C@@H]4O[C@H](CO)[C@@H](O)[C@H](O)[C@H]4O)cccc31)c1cccc(O[C@@H]3O[C@H](CO)[C@@H](O)[C@H](O)[C@H]3O)c1C2=O
inactive: max activation [1] -0.0362% | Potency [2] | Potency [3]

NC(=O)C1c2ccccc2CCc2ccccc21
inactive: max activation [1] -2.21% | Potency [2] | Potency [3]

NC(=S)NS(=O)(=O)c1ccc(N)cc1
inactive: max activation [1] -1.97% | Potency [2] | Potency [3]

O=C(O)COc1ccc(C(=O)c2cccs2)c(Cl)c1Cl
inactive: max activation [1] -1.39% and -4.28% | Potency [2] | Potency [3]

COC1=C(OC)C(=O)C(C/C=C(\C)CC/C=C(\C)CC/C=C(\C)CC/C=C(\C)CC/C=C(\C)CC/C=C(\C)CC/C=C(\C)CC/C=C(\C)CC/C=C(\C)CCC=C(C)C)=C(C)C1=O
inactive: max activation [1] -2.14% | Potency [2] | Potency [3]

NC[C@H]1O[C@H](O[C@H]2[C@H](O)[C@@H](O[C@H]3O[C@H](CO)[C@@H](O)[C@H](N)[C@H]3O)[C@H](N)C[C@@H]2N)[C@H](N)C[C@@H]1O
inactive: max activation [1] 7.07% | Potency [2] | Potency [3]

O=C[C@H](O)[C@@H](O)[C@@H](O)[C@H](O)CO
inactive: max activation [1] -2.08% | Potency [2] | Potency [3]

Cc1cc(=O)c(C(=O)N[C@@H](C(=O)N[C@@H]2C(=O)N3C(C(=O)O)=C(CSc4nnnn4C)CS[C@H]23)c2ccc(O)cc2)c[nH]1
inactive: max activation [1] -0.22% | Potency [2] | Potency [3]

C[C@@H]1O[C@@H]1P(=O)(O)O
inactive: max activation [1] -1.9% | Potency [2] | Potency [3]

CC(=O)NC[C@H]1CN(c2ccc(N3CCOCC3)c(F)c2)C(=O)O1
inactive: max activation [1] -2.66% | Potency [2] | Potency [3]

FC(F)(F)COCC(F)(F)F
inactive: max activation [1] -3.1% | Potency [2] | Potency [3]

CN[C@@H]1[C@@H](O[C@H]2O[C@H](CO)[C@@H](N)[C@H](O)[C@H]2O)O[C@H]2C[C@@H](N)[C@@H](O[C@H]3[C@H](O)[C@@H](O)[C@H](N)C[C@@H]3N)O[C@@H]2[C@@H]1O
inactive: max activation [1] -0.875% | Potency [2] | Potency [3]

CC(=NCc1ccccc1)c1ccccc1O
inactive: max activation [1] -4.51% | Potency [2] | Potency [3]
